According to PubChem BioAssay AID2284132 (EPA ToxCast):
Results filed as inconclusive are left out. Active and inactive are the calls of the source. The calls were made as follows: active = hit-call score of the fitted dose curve at least 0.9, where 1 is the maximum; inconclusive = response in the unintended direction; inactive = score below 0.9.

target: human SGK1 AGC Kinase, SGK1 (gene 6446) (UniProt O00141); assay: ERF_FR_ENZ_hSGK1: Eurofins (ERF) Enzymatic Radiometric [Km ATP] KinaseProfiler LeadHunter Assay for human SGK1 AGC Kinase
Sequence (O00141 whole entry, looked up): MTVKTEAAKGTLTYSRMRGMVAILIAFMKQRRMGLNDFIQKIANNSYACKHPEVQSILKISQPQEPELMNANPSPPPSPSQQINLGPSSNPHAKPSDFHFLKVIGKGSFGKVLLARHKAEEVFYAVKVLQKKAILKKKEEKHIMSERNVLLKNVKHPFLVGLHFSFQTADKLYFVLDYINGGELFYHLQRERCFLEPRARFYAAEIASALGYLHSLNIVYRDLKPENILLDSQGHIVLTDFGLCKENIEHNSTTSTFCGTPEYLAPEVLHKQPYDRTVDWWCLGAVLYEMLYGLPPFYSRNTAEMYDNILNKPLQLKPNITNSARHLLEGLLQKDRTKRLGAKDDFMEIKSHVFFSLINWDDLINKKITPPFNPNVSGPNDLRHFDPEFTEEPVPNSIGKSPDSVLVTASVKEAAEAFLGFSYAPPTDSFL
Method: ERF_FR_ENZ_hSGK1 is a biochemical, single-readout assay that uses extracted gene-proteins in a cell-free assay. Measurements were taken 0.5 hour after chemical dosing in a 96-well plate. See SGK1 Human AGC Kinase Enzymatic LANCE Assay [Km ATP], Cerep.ERF_FR_ENZ_hSGK1 is an assay component calculated from the ERF_FR_ENZ_hSGK1 assay. It is designed to measure enzyme activity using a type of enzyme reporter as detected by fluorescence intensity with LANCE technology.Data from the assay component ERF_FR_ENZ_hSGK1 was analyzed at the assay endpoint, ERF_FR_ENZ_hSGK1, in the positive analysis fitting direction relative to DMSO as the negative control and baseline of activity. Using a type of enzyme reporter, loss-of-signal activity can be used to understand changes in enzymatic activity as they relate to gene SGK1. To generalize the intended target to other relatable targets, this assay endpoint is annotated to the kinase intended target family, where the subfamily is serine/threonine kinase.
SGK (h) is incubated with 8 mM MOPS pH 7.0, 0.2 mM EDTA, 30 uM […], 10 mM MgAcetate and [g- 33P]-ATP (specific activity and concentration as required). The reaction is initiated by the addition of the Mg/ATP mix. After incubation for 40 minutes at room temperature, the reaction is stopped by the addition of phosphoric acid to a concentration of 0.5%. […]

SMILES	outcome
O=C(/C=C/c1ccc(O)cc1)CC(=O)/C=C/c1ccc(O)cc1	inactive
